Records with an inconclusive call do not appear. Calls of active or inactive are those of the source. How the source made its calls: active means hit-call score of the fitted dose curve at least 0.9, where 1 is the maximum; inconclusive means response in the unintended direction; inactive means score below 0.9.

Sequence of Glucocorticoid receptor (Homo sapiens) (P04150 whole entry, looked up): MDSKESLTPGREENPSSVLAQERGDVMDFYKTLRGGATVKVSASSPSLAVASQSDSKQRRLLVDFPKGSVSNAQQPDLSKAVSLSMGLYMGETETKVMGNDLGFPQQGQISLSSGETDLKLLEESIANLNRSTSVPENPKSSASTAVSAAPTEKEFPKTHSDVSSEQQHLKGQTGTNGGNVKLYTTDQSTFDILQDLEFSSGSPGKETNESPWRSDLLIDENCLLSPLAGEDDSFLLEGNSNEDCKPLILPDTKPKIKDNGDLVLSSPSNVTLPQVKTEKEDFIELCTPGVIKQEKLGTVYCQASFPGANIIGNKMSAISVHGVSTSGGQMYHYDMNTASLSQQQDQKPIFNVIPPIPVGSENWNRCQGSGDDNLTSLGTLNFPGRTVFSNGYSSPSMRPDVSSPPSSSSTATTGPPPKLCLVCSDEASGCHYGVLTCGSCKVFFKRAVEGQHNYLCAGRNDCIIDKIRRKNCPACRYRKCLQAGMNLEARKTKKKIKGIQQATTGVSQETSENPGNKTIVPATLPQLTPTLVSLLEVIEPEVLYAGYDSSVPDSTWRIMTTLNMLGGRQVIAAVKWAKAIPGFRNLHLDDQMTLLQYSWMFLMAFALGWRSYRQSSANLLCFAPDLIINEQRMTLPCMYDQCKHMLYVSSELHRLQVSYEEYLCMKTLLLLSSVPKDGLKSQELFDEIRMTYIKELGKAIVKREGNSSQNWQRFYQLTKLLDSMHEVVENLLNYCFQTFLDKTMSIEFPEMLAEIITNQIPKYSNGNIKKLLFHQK
Sequence of Estrogen-related receptor gamma (Homo sapiens) (P62508 whole entry, looked up, the tested form may be a part): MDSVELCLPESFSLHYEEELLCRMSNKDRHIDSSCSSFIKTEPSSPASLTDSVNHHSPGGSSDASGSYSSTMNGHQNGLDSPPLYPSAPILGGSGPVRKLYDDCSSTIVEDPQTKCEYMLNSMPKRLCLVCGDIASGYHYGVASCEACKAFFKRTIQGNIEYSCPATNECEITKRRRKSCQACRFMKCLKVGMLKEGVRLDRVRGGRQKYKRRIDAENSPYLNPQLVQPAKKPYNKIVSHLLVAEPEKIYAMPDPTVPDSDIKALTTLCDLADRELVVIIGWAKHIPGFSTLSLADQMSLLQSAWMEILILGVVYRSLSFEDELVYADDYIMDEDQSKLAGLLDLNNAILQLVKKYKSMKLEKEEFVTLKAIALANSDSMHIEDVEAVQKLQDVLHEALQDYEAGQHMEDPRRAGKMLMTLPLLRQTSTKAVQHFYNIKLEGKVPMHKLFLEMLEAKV

Test system in the first experiment: not listed separately
The experiment is described as follows: ATG_GAL4_TRANS: Attagene TRANS-FACTORIAL HepG2 Assay for GAL4 (Internal Marker) (AID 2282976). The following applies: HepG2 Attagene TRANS GAL4 internal marker reporter. Summed up: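 Liver HepG2 line bearing multiplexed GAL4-UAS reporter constructs; 24 h chemical treatment. Transcripts were quantified as fluorescent fragments on capillary electrophoresis after RT-PCR and HpaI cut, with activity fitted upward from DMSO.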
`CC1=NN(c2ccc(S(=O)(=O)O)cc2)C(=O)C1`: the result was inactive.

Consider `NCc1ccco1`, for which the molecule was classed as inactive.

Take `OCc1cccc(Oc2ccccc2)c1`: the call was inactive.

As for `C=C(C)C(=O)OCCOCCOCCOCCOC(=O)C(=C)C`, the molecule was classed as inactive.

For `c1ccc2[nH]cnc2c1`, the result was inactive.

Take `CCCCCCCCCCCCCC(=O)OCC(O)CO` (configuration not stated): the outcome was inactive.

On to `COc1ccc(CCN2CCC(Nc3nc4ccccc4n3Cc3ccc(F)cc3)CC2)cc1`, for which the call was inactive.

Regarding `CC(C)(C)c1ccc(C(=O)O)cc1`, the result was inactive.

In the case of `Nc1ccc(Cl)c([N+](=O)[O-])c1`, the outcome was inactive.

Consider `CS(=O)(=O)c1ccc(Cl)cc1`, for which the outcome was inactive.

With `COc1cc(CCC(C)=O)ccc1O`, the call was inactive.

For the molecule `O=C1NC2NC(=O)NC2N1` (configuration not stated), the outcome was inactive.

In the case of `CC(C)CCOC(=O)c1ccccc1`, the call was inactive.

As for `COc1ccc(CCC(C)=O)cc1`, the call was inactive.

With `COC(=O)c1cccnc1`, the molecule was classed as inactive.

Turning to `COC(CC(C)CCCC(C)(C)O)OC` (configuration not stated), the molecule was classed as inactive.

In the case of `C[Si](C)(C)O[Si](C)(C)C`, the call was inactive.

For the molecule `C=C(C)C(=O)OCCOCCOCCOC(=O)C(=C)C`, the molecule was called inactive.

With `Cc1ccc(C)o1`, the call was inactive.

In the case of `C=C(C)C(=O)OCCOC1CC2CC1C1C=CCC21` (configuration not stated), the call was inactive.

Take `C=COCCOCCOC=C`: the result was inactive.

Consider `CCC1(C)NC(=O)NC1=O` (configuration not stated), for which the molecule was called inactive.

For the molecule `CCc1ccc(O)cc1`, the molecule was called inactive.

Another experiment has as its target Estrogen-related receptor gamma (Homo sapiens) (UniProt P62508). Put plainly: ATG_ERRg_TRANS: Attagene TRANS-FACTORIAL HepG2 Assay for human Estrogen-Related Receptor gamma (ERRg) (AID 2282977).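 Further: hits increase reporter signal over DMSO so potencies reflect activators.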 The following applies: HepG2 Attagene TRANS reporter, ERRg transactivation. Put shortly: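 Exogenous NR-Gal4 chimera activity was assessed in HepG2 cells bearing transfected GAL4-UAS reporters. After 24 h dosing, total RNA underwent RT-PCR, fluorescent primer extension and HpaI digestion before capillary electrophoresis, with gain of signal scored against DMSO.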
In the case of `COc1ccc(CCN2CCC(Nc3nc4ccccc4n3Cc3ccc(F)cc3)CC2)cc1`, the molecule was classed as inactive.

For the molecule `COC(C)(C)CCCC(C)CC=O` (configuration not stated), the molecule was classed as inactive.

Regarding `CS(=O)(=O)c1ccc(Cl)cc1`, the outcome was inactive.

Consider `COc1cc(CCC(C)=O)ccc1O`, for which the molecule was classed as inactive.

As for `CCCCCCOC(=O)C(C)C`, the call was inactive.

Take `COC(=O)c1cccnc1`: the result was inactive.

On to `Cc1ccc(C)o1`, for which the molecule was classed as inactive.

Consider `CCc1ccc(O)cc1`, for which the outcome was inactive.

Consider `CCCCCCCCC=CCCCCCCCC1=NCCN1CCO`, for which the call was inactive.

The next experiment concerns the target Glucocorticoid receptor (Homo sapiens) (UniProt P04150). The experiment is described as follows: ATG_GR_TRANS: Attagene TRANS-FACTORIAL HepG2 Assay for human Glucocorticoid Receptor (GR) (AID 2282978).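 Further: activators score as hits since higher reporter transcript over DMSO is fitted.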 The following applies: HepG2 Attagene TRANS GR reporter, mRNA transcription. Summed up: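 After 24 h incubation with test chemical, transfected HepG2 cells were lysed for RNA; reporter cDNA was amplified, FAM-labelled, HpaI-digested and sized on a capillary analyser. Signal gain relative to DMSO was scored.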
On to `CC1=NN(c2ccc(S(=O)(=O)O)cc2)C(=O)C1`, for which the molecule was called inactive.

`CCCCCCCCCCCCCC(=O)OCC(O)CO` (configuration not stated): the outcome was inactive.

As to `COCCc1ccc(OCC(O)CNC(C)C)cc1` (configuration not stated), the molecule was classed as inactive.

In the case of `Nc1ccc(Cl)c([N+](=O)[O-])c1`, the outcome was inactive.

As to `COC(C)(C)CCCC(C)CC=O` (configuration not stated), the molecule was classed as inactive.

As to `CS(=O)(=O)c1ccc(Cl)cc1`, the molecule was called inactive.

Regarding `COc1cc(CCC(C)=O)ccc1O`, the result was inactive.

Turning to `COC(=O)c1cccnc1`, the outcome was inactive.

Regarding `C=C(C)C(=O)OCCOCCOCCOC(=O)C(=C)C`, the molecule was called inactive.

Turning to `CCc1ccc(O)cc1`, the outcome was inactive.

Source of the values: PubChem BioAssay (EPA / NIEHS).
